Measured values taken from PubChem BioAssay AID1159580 (chemical genetic matrix, 2015).
Out of some 5,500 compounds screened, about 2,000 (36%) were called active. Roughly 18% stayed inconclusive and do not appear here. Rule as the data show it: active = normalized growth mostly below about 0.91 (no sharp cut-off); inconclusive = no clear call, values can overlap the other calls; inactive = mostly above about 0.92. The list shows a part of the results.

Experiment: chemical genetic growth profiling, strain panel (AID 1159580);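 also: tested at 20 µM; growth read once vehicle control cultures reached saturation at 30 °C; 1 = growth at the plate median or of vehicle wells; lower values mean less growth of the strain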
Conditions: growth OD

Measured: normalized growth

CCCC(=O)Nc1ncnc2c1ncn2C1O[C@@H]2COP(=O)(O)O[C@H]2[C@H]1OC(=O)CCC (stereo not given in full)
inactive: S. cerevisiae deletion strains, locus YJR066W, strain TOR1, stronger effect = lower value 0.97 | S. cerevisiae deletion strains, locus YKL009W, strain mrt4, stronger effect = lower value 1.01 | S. cerevisiae deletion strains, locus YKL068W, stronger effect = lower value 1.03 | S. cerevisiae deletion strains, locus YKL085W, strain MDH1 (second series), stronger effect = lower value 1.01 | S. cerevisiae deletion strains, locus YKL085W, strain MDH1, stronger effect = lower value 1.01 | S. cerevisiae deletion strains, locus YKL160W, strain elf1, stronger effect = lower value 0.999 | S. cerevisiae deletion strains, locus YKL190W, strain CNB1, stronger effect = lower value 1.01 | S. cerevisiae deletion strains, locus YKR001C, strain vps1, stronger effect = lower value 1.04 | S. cerevisiae deletion strains, locus YKR026C, strain gcn3, stronger effect = lower value 0.979 | S. cerevisiae deletion strains, locus YKR091W, strain srl3, stronger effect = lower value 0.989 | S. cerevisiae deletion strains, locus YLL001W, strain dnm1, stronger effect = lower value 0.967 | S. cerevisiae deletion strains, locus YLL026W, stronger effect = lower value 0.985 | S. cerevisiae deletion strains, locus YLL041C, strain sdh2, stronger effect = lower value 0.98 | S. cerevisiae deletion strains, locus YLR027C, strain aat2, stronger effect = lower value 0.999 | S. cerevisiae deletion strains, locus YLR039C, strain RIC1, stronger effect = lower value 1.02 | S. cerevisiae deletion strains, locus YLR058C, strain SHM2, stronger effect = lower value 1.01 | S. cerevisiae deletion strains, locus YLR102C, strain apc9, stronger effect = lower value 1.01 | S. cerevisiae deletion strains, locus YLR113W, strain HOG1, stronger effect = lower value 1.01 | S. cerevisiae deletion strains, locus YLR221C, strain rsa3, stronger effect = lower value 0.945 | S. cerevisiae deletion strains, locus YLR258W, strain gsy2, stronger effect = lower value 0.965 | S. cerevisiae deletion strains, locus YLR262C, strain YPT6 (second series), stronger effect = lower value 0.984 | S. cerevisiae deletion strains, locus YLR262C, strain YPT6, stronger effect = lower value 1.04 | S. cerevisiae deletion strains, locus YLR268W, strain sec22, stronger effect = lower value 1.03 | S. cerevisiae deletion strains, locus YLR320W, strain mms22, stronger effect = lower value 0.949 | S. cerevisiae deletion strains, locus YLR330W, strain CHS5, stronger effect = lower value 1.01 | S. cerevisiae deletion strains, locus YLR342W, strain FKS1 (second series), stronger effect = lower value 1 | S. cerevisiae deletion strains, locus YLR342W, strain FKS1, stronger effect = lower value 0.992 | S. cerevisiae deletion strains, locus YLR357W, strain rsc2, stronger effect = lower value 1 | S. cerevisiae deletion strains, locus YLR370C, strain arc18, stronger effect = lower value 0.952 | S. cerevisiae deletion strains, locus YLR371W, strain rom2, stronger effect = lower value 1.02 | S. cerevisiae deletion strains, locus YLR384C, strain iki3, stronger effect = lower value 0.976 | S. cerevisiae deletion strains, locus YLR418C, strain cdc73, stronger effect = lower value 1.04 | S. cerevisiae deletion strains, locus YML016C, strain PPZ1, stronger effect = lower value 1.01 | S. cerevisiae deletion strains, locus YML032C, strain rad52, stronger effect = lower value 1.03 | S. cerevisiae deletion strains, locus YML120C, strain ndi1, stronger effect = lower value 0.962 | S. cerevisiae deletion strains, locus YML124C, strain tub3, stronger effect = lower value 1.01 | S. cerevisiae deletion strains, locus YMR058W, strain fet3, stronger effect = lower value 0.986 | S. cerevisiae deletion strains, locus YMR078C, strain ctf18, stronger effect = lower value 1.03 | S. cerevisiae deletion strains, locus YMR125W, strain sto1, stronger effect = lower value 0.971 | S. cerevisiae deletion strains, locus YMR129W, stronger effect = lower value 0.991 | S. cerevisiae deletion strains, locus YMR205C, strain PFK2, stronger effect = lower value 0.98 | S. cerevisiae deletion strains, locus YMR223W, strain ubp8, stronger effect = lower value 1.03 | S. cerevisiae deletion strains, locus YMR231W, strain pep5, stronger effect = lower value 0.988 | S. cerevisiae deletion strains, locus YMR263W, strain SAP30, stronger effect = lower value 1 | S. cerevisiae deletion strains, locus YMR307W, strain GAS1, stronger effect = lower value 0.995 | S. cerevisiae deletion strains, locus YNL067W, strain RPL9B, stronger effect = lower value 1 | S. cerevisiae deletion strains, locus YNL071W, strain lat1, stronger effect = lower value 0.987 | S. cerevisiae deletion strains, locus YNL128W, strain TEP1, stronger effect = lower value 1.02 | S. cerevisiae deletion strains, locus YNL153C, strain GIM3, stronger effect = lower value 1 | S. cerevisiae deletion strains, locus YNL183C, strain NPR1, stronger effect = lower value 0.969 | S. cerevisiae deletion strains, locus YNL209W, strain ssb2, stronger effect = lower value 0.982 | S. cerevisiae deletion strains, locus YNL233W, strain BNI4, stronger effect = lower value 0.999 | S. cerevisiae deletion strains, locus YNL248C, strain rpa49, stronger effect = lower value 1.02 | S. cerevisiae deletion strains, locus YNL250W, strain rad50, stronger effect = lower value 1.03 | S. cerevisiae deletion strains, locus YNL271C, strain bni1, stronger effect = lower value 1.02 | S. cerevisiae deletion strains, locus YNL298W, strain CLA4, stronger effect = lower value 1.02 | S. cerevisiae deletion strains, locus YNL307C, strain MCK1, stronger effect = lower value 1.03 | S. cerevisiae deletion strains, locus YNL322C, strain KRE1 (second series), stronger effect = lower value 0.975 | S. cerevisiae deletion strains, locus YNR049C, strain mso1, stronger effect = lower value 0.981 | S. cerevisiae deletion strains, locus YNR052C, strain pop2, stronger effect = lower value 1.02 | S. cerevisiae deletion strains, locus YOL006C, strain TOP1, stronger effect = lower value 1.03 | S. cerevisiae deletion strains, locus YOL012C, strain htz1 0.919 | S. cerevisiae deletion strains, locus YOL147C, strain pex11, stronger effect = lower value 1.02 | S. cerevisiae deletion strains, locus YOR001W, strain rrp6, stronger effect = lower value 1.02 | S. cerevisiae deletion strains, locus YOR061W, strain CKA2, stronger effect = lower value 1.02 | S. cerevisiae deletion strains, locus YOR069W, strain VPS5, stronger effect = lower value 1 | S. cerevisiae deletion strains, locus YOR070C, strain gyp1, stronger effect = lower value 0.988 | S. cerevisiae deletion strains, locus YOR080W, strain dia2, stronger effect = lower value 0.983 | S. cerevisiae deletion strains, locus YOR083W, strain WHI5, stronger effect = lower value 0.986 | S. cerevisiae deletion strains, locus YOR106W, strain vam3, stronger effect = lower value 0.982 | S. cerevisiae deletion strains, locus YOR136W, strain idh2, stronger effect = lower value 1.02 | S. cerevisiae deletion strains, locus YOR144C, strain elg1, stronger effect = lower value 1.02 | S. cerevisiae deletion strains, locus YOR184W, strain ser1, stronger effect = lower value 1.02 | S. cerevisiae deletion strains, locus YOR231W, strain MKK1, stronger effect = lower value 1.03 | S. cerevisiae deletion strains, locus YOR265W, strain rbl2, stronger effect = lower value 0.978 | S. cerevisiae deletion strains, locus YOR270C, strain vph1, stronger effect = lower value 0.983 | S. cerevisiae deletion strains, locus YOR290C, strain snf2, stronger effect = lower value 0.961 | S. cerevisiae deletion strains, locus YOR316C, strain cot1, stronger effect = lower value 1.02 | S. cerevisiae deletion strains, locus YPL051W, strain arl3, stronger effect = lower value 0.997 | S. cerevisiae deletion strains, locus YPL078C, strain atp4, stronger effect = lower value 0.99 | S. cerevisiae deletion strains, locus YPL106C, strain sse1, stronger effect = lower value 0.941 | S. cerevisiae deletion strains, locus YPL240C, strain hsp82, stronger effect = lower value 0.994 | S. cerevisiae deletion strains, locus YPL241C, strain CIN2, stronger effect = lower value 1.01 | S. cerevisiae deletion strains, locus YPL256C, strain CLN2, stronger effect = lower value 1.06 | S. cerevisiae deletion strains, locus YPR119W, strain clb2, stronger effect = lower value 1.02 | S. cerevisiae deletion strains, locus YPR141C, strain kar3, stronger effect = lower value 1.01 | S. cerevisiae deletion strains, locus YPR163C, strain tif3, stronger effect = lower value 1.03 | S. cerevisiae deletion strains, locus YPR167C, strain met16, stronger effect = lower value 1.01 | S. cerevisiae deletion strains, strain wtn01, stronger effect = lower value 1.02 | S. cerevisiae strains, strain wild type, stronger effect = lower value 1.01
